Data published in ChEMBL document CHEMBL3433997, “St. Jude Leishmania screening dataset” (2016).

These compounds were tested against Hexose transporter 1 (Plasmodium falciparum) (UniProt O97467) (assay: ST_JUDE_LEISH: Cytotoxicity at 2uM final concentration against transgenic Leishmania Mexicana promastigotes LmPfHT that are glucose transport deficient and complemented with the Plasmodium falciparum hexose transporter. Activity is measured by DNA content using SYBR green in vitro).
Assay type: functional

Row | Compound | inhibition [%]
1 | Nc1ccc(-c2ccc(NC(=O)Nc3cc(C(F)(F)F)ccc3F)cc2)cn1 | 4.54
2 | O=C(/C=C/c1ccc(Cl)c(Cl)c1)NCCCCCCN1CCCN(C(=O)Nc2cccc(C(F)(F)F)c2)CC1 | 4.35
3 | COc1ccccc1CN1CCC(NC(=O)c2ccc(-c3cccc(C(F)(F)F)c3)s2)CC1 | 4.38
4 | CN(C)C(=O)CN1CCN(c2ncnc(N3CCc4c([nH]c5ccccc45)[C@@H]3c3ccc4c(c3)CCO4)n2)CC1 | 1.61
5 | CCCNC(=O)c1ccc(N2CCC(c3ccccc3C)CC2)nc1 | 0.25
6 | Cc1ccc(F)cc1S(=O)(=O)Nc1ccc(CCN2CCC(N3CCCCC3)CC2)cc1 | -0.31
7 | Cc1ccc(Nc2nccc(NCC(O)c3cccc(F)c3)n2)cc1 (centres undefined) | 1.15
8 | COc1cc2c(Nc3ccc(NC(=O)c4ccccc4)cc3)ncnc2cc1OCCCN1CCOCC1 | 3.13
9 | COc1ccc(-c2ccccc2OCCCNc2nc(NCCc3ccc(O)cc3)nc(N3CCNCC3)n2)cc1 | 3.49
10 | O=c1cc(NCCCNCc2ccc(Cl)c(Cl)c2)[nH]c2ccc(Oc3ccccc3)cc12 | -1.42
11 | O=C(Nc1ccc(-c2oc(C(=O)NCCc3cccc(Cl)c3)cc2-c2ccncc2)cc1)Nc1cccc(Cl)c1 | 1.65
12 | Cc1nc(C)c(-c2ccc(-c3ccc(F)cc3)cc2)c(O)c1Br | -0.09
13 | Cc1c(Cl)cccc1S(=O)(=O)N1CCCCC(c2ccc(C(F)(F)F)cc2)=N1 | 3.08
14 | COc1ccc2nc(-c3cc(-c4ccc(NC(=O)C(C)C)cc4)cnc3N)[nH]c2c1 | 40.7
15 | COC(=O)c1cccc(CNCc2cccc(-c3cccc(-c4nc5cccc(C)c5[nH]4)c3)c2)c1 | 8.21
16 | CCOC(=O)c1c(NC(=O)c2ccccc2)sc2c(O)c(CNC3CCCCC3)ccc12 | -0.58
17 | COc1ccc2nccc([C@@H](O)CN3CCC(NC(=O)c4cccc(-c5cc(C)no5)c4)CC3)c2c1 | 0.14
18 | N=C(N)NC(=O)Nc1cc(Br)c(Br)c(Br)c1 | 3.17
19 | CC(=O)N(C)c1ccc(C(=O)Nc2cccc(-c3cccc(-c4nc5cc(C(F)(F)F)ccc5[nH]4)c3)c2)cc1 | 7.82
20 | Cc1cc(OCCCN2CCCCC2)ccc1NC(=O)COc1ccc(Cl)cc1C(=O)c1cc(C#N)cc(C(F)(F)F)c1 | 3.53

Row | Compound | inhibition [%]
21 | c1ccc(COc2ccc(Nc3ncnc4cnc(-c5ccc(CNc6cccnc6)o5)cc34)cc2)cc1 | 3.46
22 | FC(F)(F)c1ccc2[nH]c(-c3cccc(-c4cccc(CNCc5cnn(-c6ccccc6)n5)c4)c3)nc2c1 | 5.16
23 | N#CCCN1CCN(Cc2cccc(-c3ccc(-c4nc5ccccc5[nH]4)cc3)c2)CC1 | 3.22
24 | CC(C)OC(=O)c1ccc(NC(=O)N[C@@H](Cc2ccc(O)cc2)C(=O)NC2CC3CCC(C2)N3Cc2ccccc2)cc1 (some centres undefined) | 4.77
25 | C#Cc1cccc(NC(=O)[C@H](CC2CCCCC2)Nc2ccc(C#N)c3ccccc23)c1 | 2.53
26 | CC(C)Sc1nc2c(c(=O)n1Cc1ccco1)C1(CCCCC1)Cc1ccccc1-2 | 2.03
27 | CCc1cc2c(Sc3nnc(N)s3)ncnc2s1 | 0.05
28 | Cc1ccc(C)c(C2CCN(CCCCNC(=O)c3ccc(NC(=O)c4ccc(Cl)cc4)cc3)CC2)c1 | 0.21
29 | Cc1nn(C)cc1C(C)Nc1nncc(-c2ccc(C(F)(F)F)cc2)n1 (centres undefined) | 2.27
30 | CCCN1CCN(CC(O)CNC(=O)Nc2ccc(Cl)cc2)CC1 (centres undefined) | 0.64
31 | Cc1ccc(-c2cnc(N)c3cc(-c4ccnc(N)n4)ccc23)cc1 | -2.15
32 | O=C(NC1CCCCC1)N(Cc1cccc(-c2ccc(CNCCc3ccccc3)cc2)c1)C1CCN(Cc2ccccc2)CC1 | 6.86
33 | CCN(CC)CCN(Cc1ccc(-c2ccc(C(F)(F)F)cc2)cc1)C(=O)Cn1c(CCc2ccc(F)c(C#N)c2)nc(=O)c2ccccc21 | 7.67
34 | NC1=NC2(CCCCC2)N(OCCCCCCN2C(=O)c3ccccc3C2=O)C(N)=N1 | 7.88
35 | Fc1cccc(Nc2nc(NCc3ccc(Cl)c(Cl)c3)nc(Nc3cccc(F)c3)n2)c1 | 13.6
36 | Brc1cccc(Nc2nccc(Nc3ccc(Oc4ccccc4)cc3)n2)c1 | 5.97
37 | CCN(CC)CCCC(C)N=c1cc(C=Cc2ccccc2Cl)[nH]c2cc(Cl)ccc12 (centres undefined) | 3.03
38 | Cc1cc2ccccc2n1CC(=O)N1CC(C(=O)N2CCCCC2)Oc2ccccc21 (centres undefined) | 3.02
39 | CC1=C(C(=O)Nc2cc3cn[nH]c3cc2F)C(c2ccc(Cl)c(NS(C)(=O)=O)c2)CC(=O)N1 (centres undefined) | -0.1
